Compound activity: PubChem BioAssay, several laboratories
The list is not random: actives were taken first. Their share in the collection is about 4.6%.
NR3A LBD binder = NR3A (human) ligand-binding domain modulation; Tm shift relative to glycine control, % at 25 µM; 340,000 tested, 2.5% active; NR3A LBD differential scanning fluorimetry, Tm shift; 0% = protein alone, 100% = glycine-bound protein;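 active means melting temperature shift of at least 10% of the positive control shift, at one fixed dose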
FAS-TE inh = inhibitors of human fatty acid synthase thioesterase domain; P49327; recombinant FAS-TE, OMFH fluorogenic substrate, fluorescence endpoint; inhibition, % at 15 µM; 360,000 tested, 0.67% active;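 active means compounds whose normalised, plate-corrected inhibition of enzyme fluorescence in the single-dose primary screen is 50% or more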
ADAM10 inh = inhibits human ADAM10; O14672; recombinant ADAM10, EDANS/DABCYL FRET peptide cleavage, 3 h; inhibition, % at 7 µM; 370,000 tested, 0.62% active; AID 720582;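 active means inhibition above a per-campaign cutoff equal to the mean of compounds falling between control-based bounds plus 3 SD, cut at about 20% in these data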
KLK7 zymogen act = proKLK7 (human) activation, primary screen; activation, % at 7 µM; purified proKLK7, EDANS-DABCYL substrate fluorescence; 100% is mature enzyme control, 0% vehicle; AID 652039; 370,000 tested, 0.9% active;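 active means activation above the mean of all tested compounds plus 3 SD, computed per campaign excluding outliers beyond control limits, cut at about 13% in these data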
ADAM17 inh = inhibits human ADAM17; inhibition, % at 6.95 µM; P78536; 370,000 tested, 0.83% active; recombinant ADAM17, EDANS/DABCYL FRET peptide cleavage;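 active means inhibition above the mean of compounds lying between control limits plus 3 SD, set per campaign, cut at about 8.5% in these data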
proKLK7 act conf = proKLK7 activation, confirmation | shares compounds with KLK7 zymogen act | purified proKLK7, EDANS-DABCYL substrate fluorescence; scaled: vehicle 0, mature enzyme 100 | activation, % at 7 µM | 3,200 tested, 68% active | AID 686949;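 active means activation, as change over the incubation, above the mean of all tested compounds plus 3 SD, cut at about 13% in these data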
EDANS interfere = fluorescence interference counter-screen for KLK7 activators. shares compounds with KLK7 zymogen act. EDANS-DABCYL substrate fluorescence interference, no enzyme, 4 h; solvent 0%, active enzyme control 100%. activation, % at 7 µM. 3,200 tested, 80% active. AID 686952;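 active means activation above the all-compound mean plus 3 SD, ignoring values outside control-based bounds, cut at about 4.8% in these data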;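 further: value is the 4 h activation minus the activation read at time zero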
EDANS interf = counter-screen for kallikrein-7 activators: EDANS-DABCYL interference, dose response. 250 tested, 20% active. shares compounds with KLK7 zymogen act. EC50, µM. EDANS-DABCYL peptide fluorescence interference, no enzyme;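 active means compounds that raise the fluorescence signal in this interference counterscreen, with EC50 at or below 10 µM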;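 further: intact quenched peptide substrate alone read at 355 nm excitation and 520 nm emission; signal is fluorescence gain from T0 to T4 after four hours at room temperature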
Large screens that a line does not name were inactive (follow-up assays come after a bar, where shown).

COc1ccc(Cn2c(NC(=O)c3ccccc3)nc(Cc3ccccc3)c2-c2ccccc2)cc1	none (no result: NR3A LBD binder, FAS-TE inh)
COc1ccc(C(C(=O)N(C)C2CCCC2)N(Cc2ccc(F)cc2)C(=O)c2cc(C)on2)cc1OC (stereo not given)	none (no result: NR3A LBD binder, FAS-TE inh)
CC(C)S(=O)(=O)N[C@@H]1c2cc3c(cc2[C@H](c2ccccc2)[C@H]1C)OCO3	none (no result: NR3A LBD binder, FAS-TE inh)
COc1ccc(C(=O)Nc2ccc(NC(=O)c3ccco3)c(Cl)c2)cc1OC	KLK7 zymogen act 16 | proKLK7 act conf inactive | EDANS interfere inactive
CCN(CC)CCNC(=O)c1cc2c(s1)-c1ccccc1SC2	KLK7 zymogen act 76 | proKLK7 act conf 57 | EDANS interfere 55
CC1CCN(C(=O)CN2c3cccc4cccc(c34)S2(=O)=O)CC1	KLK7 zymogen act 18 | proKLK7 act conf inactive | EDANS interfere 7.1
CNc1cncc(-c2cccnc2)n1	KLK7 zymogen act 67 (no result: NR3A LBD binder) | proKLK7 act conf 76 | EDANS interfere 79
O=C(NCC1CCCO1)c1coc2nc3ccccc3nc12 (stereo not given)	KLK7 zymogen act 80 | proKLK7 act conf 308 | EDANS interfere 293
Cc1ccc(/C=N/NC(=O)c2cccc(S(=O)(=O)Nc3ccccc3Cl)c2)o1	none
CCOC(=O)[C@]12CCCC=C1N(CCCOC)C(=O)[C@@H]2CC(=O)N1CCCCC1	none (no result: NR3A LBD binder, FAS-TE inh)
COc1cc2c(cc1OC)/C(=C/C#N)NC(C)(C)C2	KLK7 zymogen act 19.3 | proKLK7 act conf inactive | EDANS interfere 13.5
COc1ccc(-c2cc(-c3ccccc3)n3ncnc3n2)cc1	KLK7 zymogen act 29.6 | proKLK7 act conf 25.0 | EDANS interfere inactive
Cc1ccc(NC(=O)c2ccco2)c([N+](=O)[O-])c1	none
CC(=O)OC12CCCN(C1)/C(=C/c1ccc(Cl)cc1)C2 (stereo not given)	none (no result: NR3A LBD binder, FAS-TE inh)
CCC1CCCCN1Cc1c(O)ccc2c(=O)c(-c3ccccc3)coc12 (stereo not given)	KLK7 zymogen act 38 | proKLK7 act conf 55 | EDANS interfere 33
CCOC(=O)CC1(O)CSc2nc(N)cc(=O)n21 (stereo not given)	none (no result: NR3A LBD binder, FAS-TE inh)
C[C@H](CO)N1C[C@H](C)[C@@H](CN(C)C(=O)NC2CCCCC2)Oc2ccc(NC(=O)CCC(F)(F)F)cc2C1=O	none
Cc1cccc(C)c1N1C(=O)CC(N(O)c2ccccc2)C1=O (stereo not given)	KLK7 zymogen act 277 | proKLK7 act conf 224 | EDANS interfere 254
C[C@@H]1CCCN1c1ccc2c(c1)OCCCN(C1CC1)S2(=O)=O	none (no result: NR3A LBD binder, FAS-TE inh)
CCOC(=O)c1cc2c(=O)n3ccccc3nc2n(Cc2ccco2)c1=NC(=O)c1cccc(OC)c1	KLK7 zymogen act 28.7 | proKLK7 act conf 41.8 | EDANS interfere 52.8
CCOC(=O)c1cc(-c2ccco2)nc2c1c(C)nn2CCC#N	KLK7 zymogen act 31.6 | proKLK7 act conf inactive | EDANS interfere inactive
Cc1ccccc1CN1CCCCC(NC(=O)C2CCC2)C1=O (stereo not given)	none (no result: NR3A LBD binder, FAS-TE inh)
OC1CN=C2CCCc3c2n(c2ccc(Cl)cc32)C1 (stereo not given)	KLK7 zymogen act 17 | proKLK7 act conf inactive | EDANS interfere inactive
COc1ccc(/C=C2\CC3(OC(=O)c4ccco4)CCCN2C3)cc1 (stereo not given)	none (no result: NR3A LBD binder, FAS-TE inh)
CN(Cc1ccccc1)S(=O)(=O)c1cccc(C(=O)OCc2ccccc2)c1	none (no result: NR3A LBD binder, FAS-TE inh)
O=S1(=O)c2c(cccc2N2CC[C@@H](O)C2)O[C@@H]2CCN1C2	none (no result: NR3A LBD binder, FAS-TE inh)
CC(=O)N1CCC(C(=O)N2c3ccccc3N=C(c3ccc(C(F)(F)F)cc3)C2C(=O)NC(C)(C)C)CC1 (stereo not given)	KLK7 zymogen act 32 (no result: NR3A LBD binder, FAS-TE inh) | proKLK7 act conf inactive | EDANS interfere inactive
COC(=O)c1cc(-c2ccc(F)cc2OCc2ccccc2)c(=O)n2c1CCC2	none (no result: NR3A LBD binder, FAS-TE inh)
COc1ccc(-c2csc(NC(=O)c3ccc(S(=O)(=O)N4CCc5ccccc5C4)cc3)n2)c(OC)c1	KLK7 zymogen act 55 | proKLK7 act conf 59 | EDANS interfere 79
